Calls of active or inactive are those of the source. How the calls were made is not given here.
Test system: HIV-1 nucleocapsid protein NCp7 (binding to TG oligonucleotide)
Assay: HIV Nucleocapsid (AID 346);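 further: potency is for inhibitors that block NC binding and lower polarization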
Conditions: HIV-1 NC / fluorescein-TGTGTGTG probe, fluorescence polarization
How it was run: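 Fluorescence polarization binding of 100 nM HIV-1 NC to 10 nM fluorescein-labelled TG4xF oligonucleotide. Buffer was Hepes pH 7.5 with 250mM NaCl, 1uM ZnCl2, TCEP and 2-mercaptoethanol. Compounds were incubated 1 hr at room temperature before the read.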
Potency means the concentration at half of the fitted maximal effect.

Row | Compound | Potency
1 | CN(C)C(=O)c1ccc(-c2ccc3ncnc(Nc4ccc(F)cc4)c3c2)cc1 | > 20 µM (inactive)
2 | CCNc1ncc2nc(CCc3ccccc3)c(=O)n(C3CC3)c2n1 | > 20 µM (inactive)
3 | CN1CCN(c2ncnc3ccc(-c4cccnc4)cc23)CC1 | > 20 µM (inactive)
4 | COc1ccc(CNc2ccnc(-c3c(C)noc3C)n2)c(OC)c1 | > 20 µM (inactive)
5 | Cn1cccc1C(=O)N1CCC[C@@]2(CCN(Cc3nccs3)C2)C1 | > 20 µM (inactive)
6 | O=C(c1ccncc1)N1CCC2(CCCN(c3ccc(-c4ccccc4)cc3)C2)CC1 | > 20 µM (inactive)
7 | O=S(=O)(c1ccccc1)N1CCC2(CCCN(Cc3ccncc3)C2)CC1 | > 20 µM (inactive)
8 | Cc1cccc(CNc2ncncc2-c2ccccc2Cl)c1 | > 20 µM (inactive)
9 | COc1ccc(Oc2ncc3ncc(=O)n(CCc4ccccc4)c3n2)cc1 | > 20 µM (inactive)
10 | COCC(=O)N1CCC2(CCCN(Cc3ccccc3)C2)CC1 | > 20 µM (inactive)
11 | CCNc1ncc2nc(C)c(=O)n(-c3ccc(OC)cc3)c2n1 | > 20 µM (inactive)
12 | COc1ccc(Oc2ncc3nc(-c4ccccc4)c(=O)n(C4CC4)c3n2)cc1 | > 20 µM (inactive)
13 | CC(C)CN1CCC2(CC1)CCN(C(=O)c1ccco1)CC2 | > 20 µM (inactive)
14 | COc1cccc(Nc2ncc3nc(-c4ccc(F)cc4)c(=O)n(CCC#N)c3n2)c1 | > 4 µM (inactive)
15 | O=S(=O)(c1ccccc1)N1CCC2(CCCN(c3ccncc3)C2)CC1 | > 20 µM (inactive)
16 | CNc1nc(-c2ccoc2)nc2ccccc12 | > 20 µM (inactive)
17 | COc1ccccc1CNc1nc(-c2cccc(NS(C)(=O)=O)c2)nc2ccccc12 | > 20 µM (inactive)
18 | COc1ccc(C(=O)N2CCC3(CCCN(c4ccc(-c5ccccc5)cc4)C3)CC2)cc1 | > 20 µM (inactive)
19 | O=C(c1cc(C(F)(F)F)cc(C(F)(F)F)c1)N1CCC2(CCCN(Cc3ccccc3)C2)CC1 | > 20 µM (inactive)
20 | Cn1cccc1C(=O)N1CCC2(CC1)CCN(c1ccccc1)CC2 | > 20 µM (inactive)
21 | CNc1cc(-c2ccccc2C)ncn1 | > 20 µM (inactive)
22 | COCCNc1ncnc2ccc(-c3cccc(OC)c3)cc12 | > 20 µM (inactive)
23 | COCCn1c(=O)c(-c2cc(F)cc(F)c2)nc2cnc(Oc3ccc(OC)cc3)nc21 | > 20 µM (inactive)
24 | Cc1cccc(CNc2ncnc3ccc(-c4ccoc4)cc23)c1 | > 20 µM (inactive)
25 | CN(C)c1ncc2nc(-c3ccccc3)c(=O)n(Cc3cccs3)c2n1 | > 20 µM (inactive)
